The results in this text go back to PubChem BioAssay AID686979 (National Center for Advancing Translational Sciences (NCATS), 2013).

Where “and” joins values, the source holds several entries; their conditions need not be identical. Identical values can stand only once. Among all 420,000 compounds or so, about 50,000 (12%) were called active. Where a call stands in place of a potency, no number is given. About 26% were inconclusive and are not listed. The call rests on the fitted dose curve; in most records, active means well fitted inhibition curve with a large enough effect; inconclusive means small, poorly fitted or top-dose-only effect; inactive means flat fitted curve, though single readings scatter. Many of the other results were omitted from the sample, so actives are more common in it than they were.
Potency means the concentration at half of the fitted maximal effect.

The assay is described as follows: qHTS for Inhibitors of human tyrosyl-DNA phosphodiesterase 1 (TDP1): qHTS in cells in presence of CPT. Further: nearly all actives have a fitted effect of over 55% in size. The following applies: chicken DT40 Tdp1-/-;hTDP1 cells + 20 nM CPT, ATP luminescence, 48 h; series mostly up to 46.2 µM. The source says: Human tyrosyl-DNA phosphodiesterase 1 (TDP1) is a novel repair gene, and we propose to use it as a new target for anticancer drug development. TDP1 is not an essential protein, but under treatment with topoisomerase I poison (camptothecin: CPT), TDP1 works as a critical factor for cell survival. To directly identify novel TDP1 inhibitors active in a cellular environment, we have knocked-out the Tdp1 gene in chicken DT40 cells (Tdp1-/-) and generated a complemented counterpart cells that contains a stable transfection of the human TDP1 gene (Tdp1-/-;hTDP1 cells). For the primary screen, Tdp1-/-;hTDP1 cells will be exposed to small molecules in the presence or absence of CPT, and their growth kinetics will be evaluated after 48 hours by measuring ATP activity. […] The hit compounds will then be evaluated in the presence or absence of CPT using Tdp1-/- cells. […] In tertiary assays, biochemical gel-based assays will be used to assess whether the hit compounds specifically target TDP1. To this end, we have screened this cell line against the MLSMR in two primary screens. In one screen we add CPT and in the other we screen in the absence of CPT; this AID represents the screen where CPT was present. NIH Chemical Genomics Center [NCGC] NIH Molecular Libraries Probe Centers Network [MLPCN] MLPCN Grant: MH095538 Assay Submitter (PI): Yves Pommier, NCI
DT40-hTDP1 cells with 20 nM Camptothecin (add 20 microL of 1 mM CPT stock in 1 L of cell culture medium) were dispensed at 400 cells/5microL/well in tissue culture treated 1536-well white wall/solid bottom assay plates (Greiner Bio-One North America, NC, U.S.A.) using a Multidrop Combi 8 channel dispenser (Thermo Fisher, Waltham, MA, USA). 23 nL compounds and controls were transferred using the pin tool (Kalypsys, San Diego, CA, USA) to the assay plates. The assay plates were then incubated at 37 masculineC for a minimum 48 hr. Three microL of Cell Titer Glo solution was added to the plates and incubated at RT in dark for 30 min. Luminescence was read using ViewLux (Perkin Elmer) with 1 sec exposure slow speed, high gain and 2x binning.
`CC[C@H]1CN2CCc3cc(OC)c(OC)cc3[C@@H]2C[C@@H]1C[C@H]1NCCc2cc(OC)c(OC)cc21`: the Potency was 188 nM (active) and 146 nM (active). Regarding `Cc1ccc(C)c(NC2=NCCCS2)c1`, the Potency result was “inactive”. The same measure, in the same setting: with `O=c1[nH]c(=O)n(CCc2ccccc2)c(O)c1/C=N/N1CCOCC1` the entry was “inactive”; with `O=c1c2ccccc2nc(CBr)n1-c1ccc(Cl)cc1`, “inactive”; with `O=C1NC(=O)C(CCc2ccccn2)(Cc2cccc(Cl)c2Cl)C(=O)N1c1ccc(Br)cc1` (centres undefined), “inactive”.

On to `ClCCN(CCCl)c1ccc(C=Nc2ccc(/C=C/c3ccnc4ccccc34)cc2)cc1`, for which the Potency was 10 µM (active). For the molecule `CC1=C2C(=O)C3C(CC=C4CC(OC5OC(O)C(O)C(O)C5CO)CCC43C)C2CCC12OC1CC(C)CNC1C2C` (centres undefined), the Potency entry was “inactive”. Same read-out and setting: under `CN(C)CC1CCCCC1=O` (centres undefined) stands 5.8 µM (active); under `CCCCOc1ccc(C(=O)N2CC(=O)Nc3ccc(Br)cc3C2c2ccc(F)cc2)cc1` (centres undefined), 23.1 µM (active). Consider `COC(=O)C1=C(c2ccc(Cl)c(C(F)(F)F)c2)C[C@@H]2CC[C@H]1N2C(=O)NC1CC1`, for which the Potency is 14.6 µM (active).

`O=c1[nH]c(=O)n(CCc2ccc(F)cc2)c(O)c1/C=N/N1CCCCC1`: the Potency entry is “inactive”. `OC[C@@H]1CN(Cc2ccncc2)C[C@H](n2cnc3c(N4CCN(c5ccccc5)CC4)ncnc32)O1`: the Potency was 2.06 µM (active).

`COc1cc([C@@H]2c3cc4c(cc3[C@H](OC(C)=O)[C@H]3COC(=O)[C@H]23)OCO4)cc(OC)c1OC`: the Potency was 0.0794 µM (active). `CC(C)Nc1nc(Cl)nc(NC(C)C)n1`: the Potency result is “inactive”. For the molecule `COCCNC(=O)CN1C2CCC1CC(O)(c1cccnc1)C2` (centres undefined), the Potency result is “inactive”.

Consider `CNC(=O)O/N=C(\N)Cc1csc2ccc(Cl)cc12`, for which the Potency was 16.4 µM (active). The same measure, in the same setting: with `CC1(C)OC[C@@H](COC(=O)CCc2ccc(OC[C@@H](O)CNCCNC(=O)N3CCOCC3)cc2)O1` the entry was “inactive”; with `CCOC(=O)C(O)(c1ccc(N)c(OC)c1)C(F)(F)F` (centres undefined), “inactive”.

With `C[C@]12CCC3C(CC[C@H]4C[C@@H](O)CC[C@]34C)C1C[C@@H](O)[C@H]2O` (some centres undefined), the Potency entry is “inactive”.

As for `COc1ccc2[nH]cc(CCNCc3ccc(Br)cc3)c2c1`, the Potency is 13 µM (active). On the same count and under the same terms, with `O=C(c1ccccc1[N+](=O)[O-])N1CCC2(CC1)OCCO2` the entry was “inactive”; with `CC(=O)c1c(O)c(C)c(O)c(Cc2c(O)c3c(c(C(=O)/C=C/c4ccccc4)c2O)OC(C)(C)C=C3)c1O`, 29.9 µM (active). Regarding `CCCCC/C=C\C/C=C\C/C=C\CCCCCCC(=O)NCCO`, the activity change, negative = growth inhibition was 0.621% [at 4.12 µM] (inactive).

Regarding `CC(C)Oc1cccc(C(=O)C2CCCN(C3CCOCC3)C2)c1` (centres undefined), the Potency result was “inactive”. Still for that read-out and setting: under `COc1ccc(-n2c(-c3ccccc3)nc3ccccc3c2=O)cc1` stands 18.4 µM (active); under `CNCC[C@H](Oc1ccc(C(F)(F)F)cc1)c1ccccc1`, 7.5 µM (active).

Consider `COC(=O)CN1C(=O)C2(C(C(=O)OC)=C(N)Oc3ccccc32)C2=C1CC(C)(C)CC2=O` (centres undefined), for which the Potency entry was “inactive”. On the same count and under the same terms, under `c1ccc2sc(C3CCCNC3)nc2c1` (centres undefined) stands “inactive”; under `O=C(c1cc(-c2ccncc2)nc2ccccc12)N1CCC2(CC1)OCCO2`, “inactive”.

For the molecule `COC1C(O)C(C)OC(OC2CCC3(C=O)C(CCC4C3CCC3(C)C(C5=CC(=O)OC5)CCC43O)C2)C1O` (centres undefined), the Potency is 0.206 µM (active). Take `CC[C@]1(O)C(=O)OCc2c1cc1n(c2=O)Cc2cc3ccccc3nc2-1`: the Potency is 0.0168 µM (active). In the case of `O=C(NCC(c1cccnc1)N1CCN(c2ccccc2)CC1)Oc1ccccc1` (centres undefined), the Potency result is “inactive”.

Take `CNC(=O)Nc1ccc(C(O)(C(=O)OC)C(F)(F)F)cc1` (centres undefined): the Potency entry is “inactive”. On the same count and under the same terms, under `CCOP(=O)(OCC)C(NC(=O)NC)C(N)=O` (centres undefined) stands “inactive”.

For `COC(=O)N1C(c2ccccc2)C1c1ccccc1` (centres undefined), the Potency entry was “inactive”. For the molecule `c1ccc2sc(N3CCNCC3)nc2c1`, the Potency entry was “inactive”. Still for that read-out and setting: with `COc1c(O)ccc2c1-c1c3c(cc4c1C(C2)N(C)CC4)OCO3` (centres undefined) the entry was “inactive”; with `C=CC12CN(C)[C@@H]3C4CO[C@H](C[C@H]41)[C@]1(C(=O)Nc4ccccc41)[C@@H]32` (some centres undefined), “inactive”; with `CC(C)N(CC#CCC1(O)c2ccccc2-c2ccccc21)C(C)C`, “inactive”. The same measure, in the same setting: with `O=c1c2ccccc2[nH]c(=S)n1-c1cccc(Cl)c1` the entry was “inactive”; with `Nc1ccc([N+](=O)[O-])cc1`, “inactive”. `O=[N+]([O-])c1ccc(Cl)c(Cl)c1`: the Potency entry was “inactive”. For `COC1=C[C@]23CCCN2CCc2cc4c(cc2[C@@H]3[C@@H]1O)OCO4`, the activity change, negative = growth inhibition was -3.38% [at 9.04 µM] (inactive).

Regarding `COc1cc(C(c2c(O)c3ccccc3oc2=O)c2c(C)n(C)n(-c3ccccc3)c2=O)ccc1O` (centres undefined), the Potency result was “inactive”. As for `Cc1ccc(S(=O)(=O)N(C)c2ccc(C(=O)NCC3(N(C)C)CCCCC3)cc2)cc1`, the Potency result was “inactive”. `CCCCC(=O)N/N=C/c1c(O)n(-c2ccccc2)c(=O)[nH]c1=O`: the Potency result is “inactive”. In the case of `Cc1cccc(NC(=O)OC2CN3CCC2CC3)c1` (centres undefined), the Potency entry was “inactive”. The same measure, in the same setting: under `O=C(CCC(=O)N1C[C@H]2C[C@@H](C1)c1cccc(=O)n1C2)NCc1ccccc1C(F)(F)F` stands “inactive”. `c1ccc(N2Cc3ccccc3-n3nncc3C2)nc1`: the Potency entry was “inactive”.
